Most compounds without a hit are left out; they make up all but 3.9% or so of the library.
Bead autofluor – compound fluorescence in toxin protease inhibitor counterscreen; AID 624483; fluorescence intensity (test concentration not listed); 360,000 compounds, 3.1% hits; compound autofluorescence counterscreen, microsphere flow cytometry; stronger effect = higher value; in the data active means fluorescence intensity above about 16000; inconclusive means no clear call, values can overlap the other calls
BoNT-F LC inh – BoNT F light chain protease inhibition; Multiplex microsphere protease cleavage assay, flow cytometry; AID 588497; inhibition, % at 10 µM; 360,000 compounds, 0.22% hits; in the data active means inhibition above about 35%, passing the limit was not always enough; inconclusive means no clear call, values can overlap the other calls
DUSP3 inh – blocks human VHR1 dual specificity phosphatase; P51452; recombinant VHR phosphatase, pNPP absorbance; inhibition, % at 13.3 µM; 290,000 compounds, 0.52% hits; in the data active means inhibition above about 50%
BoNT-A LC inh2 – BoNT A light chain protease inhibition; multiplex microsphere protease substrate cleavage, flow cytometry; inhibition, % at 10 µM; 360,000 compounds, 0.17% hits; AID 588499
Anthrax LF prot – inhibitors of Bacillus anthracis lethal factor protease; P15917; multiplex microsphere protease cleavage assay, LF; inhibition, % at 10 µM; 360,000 compounds, 0.12% hits; AID 588501
SARS 3CLpro inh – SARS-CoV 3CLpro protease inhibition. P0C6X7. recombinant SARS-CoV 3CLpro, quenched FRET peptide cleavage. 290,000 compounds, 0.14% hits. inhibition, % at 6 µM; in the data active means inhibition above about 12%
A number is an active result; . = inactive; ? = inconclusive; / = no result given. Unless noted, no stated cut-off is given here; in the data, active means inhibition above about 30%; inconclusive means no clear call, values can overlap the other calls; inactive means below that.

SMILES | Bead autofluor | BoNT-F LC inh | DUSP3 inh | BoNT-A LC inh2 | Anthrax LF prot | SARS 3CLpro inh
Cc1ccc(NC(=O)C2c3ccccc3Oc3ccccc32)nc1 | . | . | . | . | . | .
Cc1cc(NCc2ccccc2)nc(-c2ccccc2O)n1 | 20264 | . | . | ? | . | .
CCCC(C(=O)Nc1cccc(S(=O)(=O)N2CCCC2)c1)c1ccccc1 (configuration not stated) | ? | ? | / | . | . | /
C=C[C@@H]1c2cc(C)ccc2N(S(=O)(=O)c2ccc(C)cc2)[C@H](c2ccccc2C(F)(F)F)C1(C#N)C#N | . | . | / | . | . | /
O=C1Nc2ccccc2N=C(c2ccccc2)C1N1CCOCC1 (configuration not stated) | 21946 | . | . | ? | . | .
O=C(COC(=O)COc1ccc(Cl)cc1)NC1CC1 | . | . | / | . | . | /
Cc1ccc(CN(C)C(=O)c2cc(COc3cccc(C(F)(F)F)c3)on2)o1 | . | . | . | . | . | .
CCOc1ccc(S(=O)(=O)N2CCN(Cc3ccco3)CC2)cc1 | . | . | . | . | . | .
O=C(c1cccc(S(=O)(=O)N2CCOCC2)c1)N1CCCc2ccccc21 | . | . | . | . | . | .
Cc1cc2ccccc2nc1SCC(=O)Nc1nc(-c2ccccc2)cs1 | 16277 | . | . | . | . | .
COc1ccc(NC(=S)Nc2cccc(C(C)=O)c2)cc1OC | . | 36 | . | . | . | .
COc1ccc(OCC(=O)Nc2c3c(nn2C(C)(C)C)CSC3)cc1 | . | . | . | . | . | .
O=C1CN(C(=O)COC(=O)c2oc3ccccc3c2COc2ccccc2)c2ccccc2N1 | 22869 | . | . | . | . | .
COc1cccc(CC(=O)N(C)C2CCCN(Cc3ccccc3F)C2)c1 (configuration not stated) | . | . | . | . | . | .
Cc1cccc(C)c1-n1c(C)cc(/C=N/NC(=O)c2ccncc2)c1C | 22105 | . | . | . | . | .
CC1(C)CC(=O)C2=C(C1)N(Cc1cccnc1)C(=O)C2(NC(=O)c1cccnc1)C(F)(F)F (configuration not stated) | . | . | . | . | . | .
CCCCCn1c(SCC(=O)OCC)nc2cc(C(=O)NCc3ccco3)ccc2c1=O | 21498 | . | . | . | . | .
CCC(=O)Oc1ccc(C(=O)Nc2ccc3c(c2)C(=O)N(C2CCCCC2)C3=O)cc1 | 19149 | . | . | . | . | .
Cc1ccc(SCc2[nH]nc3c2C(c2ccc(C)o2)C(C#N)=C(N)O3)cc1 (configuration not stated) | 19530 | . | . | . | . | .
Cc1cnc(NC(=O)CSc2nnc(-c3ccncc3)n2C2CCCCC2)s1 | . | . | . | . | . | .
CC1CCC(NC(=O)Cn2cnc3sccc3c2=O)CC1 (configuration not stated) | ? | . | / | . | . | /
N#Cc1cnn(-c2cccc(Cl)c2)c1-n1cccc1 | . | . | . | . | . | .
CC1CCN(C(=O)CSc2nnc(-c3cccnc3)n2C2CCCCC2)CC1 | 17010 | . | . | ? | . | .
c1ccc(N2CCN(c3c4c(nc5ncnn35)CCC4)CC2)cc1 | 21815 | . | . | . | . | .
COc1ccc(NC(=O)CCC(=O)Nc2nnc(C(F)(F)F)s2)c(OC)c1 | 18599 | . | . | . | . | .
SMILES | Bead autofluor | BoNT-F LC inh | DUSP3 inh | BoNT-A LC inh2 | Anthrax LF prot | SARS 3CLpro inh
CN(CC(=O)Nc1ccccc1Cl)CC(=O)N(C)c1c(N)n(Cc2ccccc2)c(=O)[nH]c1=O | . | . | / | . | . | /
Cc1cc(C(=O)Nc2ccccc2)c2ccccc2n1 | . | . | . | . | . | .
CCC(=O)N(c1nnc(SCC(=O)c2ccc[nH]2)s1)C1CC1 | . | . | / | . | . | /
Cc1cc(/C=N/NC(=O)c2cccs2)c(C)n1-c1ccccc1 | . | . | . | . | . | .
CCOC(=O)C1CCCN(C(=O)c2cn(CC)c3ccc(S(=O)(=O)N4CCCC4)cc3c2=O)C1 (configuration not stated) | 16154 | . | . | . | . | .
CCS(=O)(=O)N1CCN(c2ccccn2)CC1 | 26268 | . | . | . | . | .
Cc1ccc(C)c(N2N=C(C(=O)N(CC(C)C)c3c(N)n(Cc4ccccc4)c(=O)[nH]c3=O)CCC2=O)c1 | . | . | . | . | . | .
O=C(Nc1ccc(Br)cc1)N1CCCCC1 | . | . | . | . | . | .
COc1ccc(NC(=O)c2ccccc2OCc2ccc(F)cc2)c(OC)c1 | . | . | . | . | . | .
COc1cccc(N2CCN(c3nc(C)cc(=O)[nH]3)CC2)c1 | ? | . | . | . | . | .
Cc1nnc(NC(=O)c2ccc3c(c2)C(=O)N(CCC(C)C)C3=O)s1 | 20485 | . | . | . | . | .
COc1ccc(NC(=O)CN2CCc3ccccc3C2)c([N+](=O)[O-])c1 | . | . | . | . | . | .
COc1ccc(-c2c(NC(C)=O)n(C)c3ccccc3c2=O)cc1 | 16417 | . | . | ? | . | .
CC(=O)N1CCN(c2ccc(NC(=O)c3ccc4c(c3)OCCO4)cc2)CC1 | . | . | . | . | . | .
CN1CCN(S(=O)(=O)c2ccc(NC(=O)c3ccc(F)cc3Cl)cc2)CC1 | . | 47 | . | . | . | .
CCOC(=O)C1=CCN(S(=O)(=O)c2ccccc2Cl)C1c1cccc(Br)c1 (configuration not stated) | . | . | / | . | . | /
Cn1c(=O)n(C)c2cc(/C=C3/NC(=O)N(Cc4ccccc4)C3=O)ccc21 | 20142 | . | . | . | . | .
COCCNC(=O)C1(C)CCCN(C(=O)COc2ccccc2)C1 (configuration not stated) | . | . | / | . | . | /
COc1cc(/C=C2/SC(=S)N(CC(=O)Nc3nc4ccccc4s3)C2=O)cc(OC)c1OC | . | . | . | 40 | 42 | .
COc1ccc(N(Cc2cc3ccccc3[nH]c2=O)S(C)(=O)=O)cc1 | . | . | . | . | . | .
CC1(c2cccs2)CC(c2cccs2)=C(C#N)C(=O)N1 (configuration not stated) | 22806 | . | . | . | . | .
COc1ccc(-n2nc(C(=O)NCC(=O)NCCc3ccc(OC)c(OC)c3)c3ccccc3c2=O)cc1Cl | . | . | . | . | . | .
NC(=O)c1cc(NC(=O)CCNS(=O)(=O)c2cccc(C(F)(F)F)c2)cc(C(N)=O)c1 | . | . | . | . | . | .
Cc1cccc(S(=O)(=O)NC(=O)C2(C)CCN2C(=O)Cc2ccc(C(C)(C)C)cc2)c1 (configuration not stated) | . | . | / | . | . | /
CCC(C)NC(=O)c1ccccc1NC(=O)c1ccc(CSc2ccc(C)cc2)cc1 (configuration not stated) | 17124 | . | . | . | . | .
CC1=NN(C(C#N)c2ccccc2O)C(C)(C)C1 (configuration not stated) | . | . | . | . | . | .
Cc1cc(C)c2c(=O)[nH][nH]c2n1 | . | . | / | . | . | /
COc1ccc(CNc2nc3nc(C)c(Cl)c(C)n3n2)cc1 | . | . | . | . | . | .
CCOC(=O)c1cc(-c2ccc(C#N)cc2)nc2c1c(C)nn2CCC#N | . | . | . | . | . | .
